This passage reports Potency and PLD induction results from PubChem BioAssay (Tox21).

Test [1] can be described thus: qHTS assay to identify aromatase inhibitors - cell viability counter screen (AID 743084).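 Also: cells stimulated with testosterone during compound exposure; nearly all actives have a fitted effect of over 55% in size.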 Also: potency is read from the fitted curve at half-maximal effect.
Test [2] is described as follows: qHTS assay to identify small molecule that activate the aryl hydrocarbon receptor (AhR) signaling pathway - cell viability counter screen (AID 743086). Also: nearly all actives have a fitted effect of over 45% in size. Also: potency is read from the fitted curve at half-maximal effect. Put shortly:
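HepG2-AhR-luc (HG2L7.5c1) cells, 4000/well, were preincubated 5 h at 37C, exposed to compound in qHTS format for 24 hr at 37C, then given CellTiter-Fluor for 30 min; viability was read as fluorescence in the reporter wells.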
A general note: qHTS replaces the single test concentration by a dilution series.

The target in test [3] is Peroxisome proliferator-activated receptor gamma (Homo sapiens) (UniProt P37231). Briefly: qHTS assay to identify small molecule agonists of the peroxisome proliferator-activated receptor gamma (PPARg) signaling pathway (AID 743094; active = well fitted activation curve with a large enough effect in the signal ratio in the repeat runs, not every such curve was filed as active; the % refers to the signal ratio). An outline of the steps: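 GeneBLAzer PPARg UAS-bla HEK293H cells carrying a stably integrated beta-lactamase reporter were pre-incubated 5 h at 37C, then exposed to compounds in DMSO for 17 h at 37C; LiveBLAzer B/G FRET substrate was added for 1 h at room temperature and fluorescence read.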
Sequence of Peroxisome proliferator-activated receptor gamma (Homo sapiens) (P37231 whole entry, looked up): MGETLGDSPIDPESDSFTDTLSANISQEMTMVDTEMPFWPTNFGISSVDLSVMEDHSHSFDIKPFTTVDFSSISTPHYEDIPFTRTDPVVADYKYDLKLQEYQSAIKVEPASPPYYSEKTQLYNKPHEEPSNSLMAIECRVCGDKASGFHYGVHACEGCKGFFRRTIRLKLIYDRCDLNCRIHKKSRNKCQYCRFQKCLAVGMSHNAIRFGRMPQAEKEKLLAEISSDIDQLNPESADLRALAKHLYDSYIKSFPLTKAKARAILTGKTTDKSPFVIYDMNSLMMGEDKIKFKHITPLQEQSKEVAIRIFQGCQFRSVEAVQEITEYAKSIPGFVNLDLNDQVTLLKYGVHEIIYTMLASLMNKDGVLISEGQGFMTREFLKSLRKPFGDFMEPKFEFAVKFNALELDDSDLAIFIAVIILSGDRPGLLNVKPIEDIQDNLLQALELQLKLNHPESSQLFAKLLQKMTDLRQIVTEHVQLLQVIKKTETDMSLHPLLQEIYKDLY

Test [4] in a line: qHTS assay to identify small molecule phospholipidosis (PLD) inducers (AID 1259344; active = well fitted curve in the direction sought with a large enough effect; an effect the other way counts as inactive or inconclusive). An outline of the steps:
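HepG2 cells grown on collagen I take up LipidTOX Red while exposed to compound for 24 h; after fixation they are imaged at 20x and pit metrics are extracted.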

For test [5], the target named is Aryl hydrocarbon receptor (Homo sapiens) (UniProt P35869). Description: qHTS assay to identify small molecule that activate the aryl hydrocarbon receptor (AhR) signaling pathway (AID 743085). Also: nearly all actives have a fitted effect of over 15% in size. Also: potency is read from the fitted curve at half-maximal effect.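 As to activation: HG2L7.5c1 human HepG2 liver cells with stably integrated DRE-driven firefly reporter; series mostly up to about 70 µM.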 An outline of the steps: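 Stably transfected human liver carcinoma cells (HG2L7.5c1; 20 DRE-firefly luciferase) were incubated 5 h, dosed, and kept 24 h at 37C. Agonism was scored from increased luciferase luminescence.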
Sequence of Aryl hydrocarbon receptor (Homo sapiens) (P35869 whole entry, looked up): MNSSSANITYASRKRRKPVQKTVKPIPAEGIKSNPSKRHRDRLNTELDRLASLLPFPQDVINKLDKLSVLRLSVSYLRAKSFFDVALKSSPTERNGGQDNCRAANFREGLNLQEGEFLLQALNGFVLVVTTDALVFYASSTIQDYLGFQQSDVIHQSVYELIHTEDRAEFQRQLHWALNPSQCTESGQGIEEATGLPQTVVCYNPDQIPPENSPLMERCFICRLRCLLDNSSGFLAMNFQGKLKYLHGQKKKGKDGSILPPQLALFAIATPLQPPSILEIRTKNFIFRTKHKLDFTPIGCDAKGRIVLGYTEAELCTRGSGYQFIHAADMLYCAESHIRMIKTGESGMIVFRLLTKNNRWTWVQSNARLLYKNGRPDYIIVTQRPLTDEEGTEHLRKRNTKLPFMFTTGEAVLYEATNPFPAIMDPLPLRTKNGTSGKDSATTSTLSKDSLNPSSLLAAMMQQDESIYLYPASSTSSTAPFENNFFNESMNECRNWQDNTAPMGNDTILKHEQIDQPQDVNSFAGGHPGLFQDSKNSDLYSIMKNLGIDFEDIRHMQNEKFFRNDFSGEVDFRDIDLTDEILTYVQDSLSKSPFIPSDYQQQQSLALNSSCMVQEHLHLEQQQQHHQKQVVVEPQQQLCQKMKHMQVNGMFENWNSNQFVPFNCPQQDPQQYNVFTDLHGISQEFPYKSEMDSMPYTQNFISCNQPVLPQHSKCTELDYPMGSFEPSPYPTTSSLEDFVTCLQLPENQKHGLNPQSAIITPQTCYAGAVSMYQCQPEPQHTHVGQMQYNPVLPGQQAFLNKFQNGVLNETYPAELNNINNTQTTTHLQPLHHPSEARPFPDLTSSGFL

The structures appear in SMILES notation. Inconclusive results are not listed. A number with no mark means an inactive call. Activity calls are given as the source filed them. Unless noted, calls follow the shape of the dose curve; as a rule, active = well fitted curve in the direction sought with a large enough effect in the repeat runs; inconclusive = weak or mixed curves; inactive = no such curve, though single readings can be large; an effect the other way counts as inactive or inconclusive. Starred links: 1 amine or outer side, 2 acyl side, 3 side chain; linkers in the order of their positions; H or OH if unused. Positions of bridges follow the written chain, without caps; N, C: chain ends. Non-standard residues stand in square brackets, D forms with d. Residues, ends and D or L forms follow the SMILES beside them. *: point of attachment. X5 = NC1=N[C@@H]([C@H](N[*:1])C(=O)[*:2])C[C@H](O)N1; ΔAla(Z-3-ureido) = NC(=O)N/C=C(\N)C(=O)O; β3hOrn = NCCC[C@H](N)CC(=O)*; Dap = NC[C@H](N)C(=O)O
% is scaled to controls: 0 for no effect and ±100 for the full control effect.

With `COc1ccc(CCNCC(O)COc2cccc(C)c2)cc1OC` (centres undefined), the Potency entry in test [1], in test [2], in test [3] and in test [4] was “inactive” throughout.

On to `CC(=O)O[C@H]1CC[C@@]2(C)C(=CC[C@@H]3[C@@H]2CC[C@]2(C)C(c4cccnc4)=CC[C@@H]32)C1`, for which the Potency entry in test [1], in test [2], in test [3] and in test [4] was “inactive” each time.

As for `CCCCCCC(=O)O[C@H]1CC[C@H]2[C@@H]3CCc4cc(O)ccc4[C@H]3CC[C@]12C`, the Potency result in test [1], in test [2] and in test [4] was “inactive” each time.

In the case of `CS(=O)(=O)Nc1cc2occ(NC=O)c(=O)c2cc1Oc1ccccc1`, the Potency entry in test [1], in test [5], in test [3] and in test [4] was “inactive” throughout.

For `O=c1[nH]cnc2[nH]cc(CN3CCCCC3)c12`, the Potency entry in test [1], in test [2] and in test [3] was “inactive” throughout. For the same compound, in test [4], the PLD induction is 1.92% [at 1.53 µM].

Consider `O=C(Cn1c(=O)sc2ccc(Cl)cc21)N1CCN(CCO)CC1`, for which the Potency result in test [1], in test [2] and in test [3] was “inactive” in each case. Also, the PLD induction in test [4] was 3.19% [at 7.66 µM].

`CC(=O)O[C@H]1C[C@@H]2CC[C@@H]3[C@H](CC[C@@]4(C)[C@H]3C[C@H](N3CC[N+](C)(C)CC3)[C@@H]4OC(C)=O)[C@@]2(C)C[C@@H]1N1CC[N+](C)(C)CC1`: the Potency entry in test [1], in test [2] and in test [4] was “inactive” each time.

For `NCCC[C@H](N)CC(=O)N[C@H]1CNC(=O)[C@H]([C@H]2C[C@H](O)NC(N)=N2)NC(=O)/C(=C/NC(N)=O)NC(=O)[C@H](CO)NC(=O)[C@H](CO)NC1=O` (β3hOrn-[Dap]SS[ΔAla(Z-3-ureido)][X5]; lactam 1-C), the Potency result in test [1], in test [2], in test [3] and in test [4] was “inactive” throughout.

In the case of `NNc1nnc(Cc2ccncc2)c2ccccc12`, the Potency result in test [1] and in test [2] was “inactive” in each case. Moreover, in test [4], the PLD induction is -2.11% [at 7.66 µM].

`CN(C(=O)CO)c1c(I)c(C(=O)NCC(O)CO)c(I)c(C(=O)NCC(O)CO)c1I` (centres undefined): the Potency entry in test [1], in test [2] and in test [4] was “inactive” each time.

With `COc1cc(C[C@@H]2NCCc3cc(O)c(O)cc32)cc(OC)c1OC`, the Potency result in test [1], in test [2] and in test [4] was “inactive” each time.

Take `Nc1c(Br)cc(Br)cc1CNC1CCC(O)CC1` (centres undefined): the Potency result in test [1], in test [2], in test [3] and in test [4] was “inactive” throughout.

For the compound `O=S(O)CNc1ccc(S(=O)(=O)c2ccc(NCS(=O)O)cc2)cc1`, the Potency entry in test [1], in test [2], in test [3] and in test [4] was “inactive” throughout.

Regarding `CCC(=O)Oc1ccc2c(c1)CC[C@@H]1[C@@H]2CC[C@]2(C)[C@@H](OC(=O)CC)CC[C@@H]12`, the Potency entry in test [1], in test [5], in test [3] and in test [4] was “inactive” in each case.

On to `CN(CC(=O)N1CCOCC1)Cc1c(Cl)cccc1NC(=O)c1ccccc1`, for which the Potency result in test [1], in test [3] and in test [4] was “inactive” each time. Also, the Potency in test [5] is 13.3 µM (active).

Regarding `CC(O)[C@@H]1NC(=O)[C@H](CCCCN)NC(=O)[C@@H](Cc2c[nH]c3ccccc23)NC(=O)[C@H](Cc2ccccc2)NC(=O)[C@@H](NC(=O)[C@H](N)Cc2ccccc2)CSSC[C@@H](C(=O)N[C@H](CO)[C@@H](C)O)NC1=O` (some centres undefined), the Potency entry in test [1], in test [2], in test [3] and in test [4] was “inactive” each time.

Take `C[C@H]1C[C@@H]2[C@H]([C@@H](O)C[C@@]3(C)[C@H]2CC[C@]3(O)C(=O)COC(=O)CCC(=O)O)[C@@]2(C)C=CC(=O)C=C12`: the Potency entry in test [1], in test [5] and in test [3] was “inactive” each time. Besides, the PLD induction in test [4] was 0.704% [at 7.66 µM].

Turning to `CCC[C@@]1(CCc2ccccc2)CC(O)=C([C@H](CC)c2cccc(NS(=O)(=O)c3ccc(C(F)(F)F)cn3)c2)C(=O)O1`, the Potency entry in test [1] and in test [2] was “inactive” throughout. Moreover, in test [4], the PLD induction is -4.07% [at 7.66 µM].

For `CCCCCCCC(=O)CC[C@@H]1[C@@H](C/C=C\CCCC(=O)OC(C)C)[C@@H](O)C[C@H]1O`, the Potency result in test [1], in test [2], in test [3] and in test [4] was “inactive” each time.

Regarding `C[C@H](CSC(=O)c1ccccc1)C(=O)N1C[C@@H](Sc2ccccc2)C[C@H]1C(=O)O`, the Potency result in test [1], in test [2], in test [3] and in test [4] was “inactive” each time.

As to `NCCC(=O)[N-][C@@H](Cc1cnc[nH]1)C(=O)O.[Zn]`, the Potency entry in test [1], in test [2], in test [3] and in test [4] was “inactive” in each case.

Take `Nc1ncnc(Nc2ccc(Cl)cc2)n1`: the Potency result in test [1], in test [3] and in test [4] was “inactive” in each case. Also, the Potency in test [5] is 11.9 µM (active).

With `CCCCCCCCCCCCCCCC(=O)OC[C@@H](COP(=O)([O-])OCC[N+](C)(C)C)OC(=O)CCCCCCCCCCCCCCC`, the Potency entry in test [1], in test [2] and in test [3] was “inactive” in each case. The PLD induction in test [4] was -0.903% [at 1.53 µM].

With `C/C1=C2N=C(/C=C3N=C(/C(C)=C4\[N-]C(C(CC(N)=O)C4(C)CCC(=O)NCC(C)OP(=O)([O-])OC4C(CO)OC(n5cnc6cc(C)c(C)cc65)C4O)C4(C)N=C1C(CCC(N)=O)C4(C)CC(N)=O)C(CCC(N)=O)C\3(C)C)C(CCC(N)=O)C/2(C)CC(N)=O.[CH3-].[Co+3]` (centres undefined), the Potency in test [1] is 23.7 µM (active); in test [2] it was 26.6 µM (active). Moreover, in test [4], the Potency entry is “inactive”.

As to `C[C@]12C=CC(=O)C=C1CC[C@@H]1[C@@H]2[C@@H](O)C[C@@]2(C)[C@H]1CC[C@]2(O)C(=O)COC(=O)CCC(=O)O`, the Potency result in test [1], in test [2], in test [3] and in test [4] was “inactive” in each case.

Regarding `c1ccc2c(CCC3CCNCC3)c[nH]c2c1`, the Potency result in test [1], in test [3] and in test [4] was “inactive” throughout. The Potency in test [5] was 11.9 µM (active).

For `CCN(CC)CCOC(=O)c1ccc(N)cc1Cl`, the Potency result in test [1], in test [2], in test [3] and in test [4] was “inactive” each time.

Turning to `COC1=C(C(=O)O)N2C(=O)[C@@H](NC(=O)[C@H](N)C3=CCC=CC3)[C@H]2SC1`, the Potency entry in test [1], in test [2], in test [3] and in test [4] was “inactive” each time.

Turning to `CCCCCCCCCCCCCCCC(=O)OCCC1CCN(CCCN2c3ccccc3Sc3ccc(S(=O)(=O)N(C)C)cc32)CC1`, the Potency entry in test [1], in test [5], in test [3] and in test [4] was “inactive” each time.
